# Bioassay records from PubChem BioAssay.
# Fam108B counter – counter-screen for RBBP9 inhibitors: inhibitors of mouse Fam108B. recombinant Fam108B, FP-Rh probe fluorescence polarization. inhibition, % at 9.51 µM. 300,000 tested, 0.33% active;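 active = inhibition above the screen mean inhibition plus 3 SD, computed separately per campaign, cut at about 18% in these data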;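 also: inhibitors lower polarization as less probe binds the enzyme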
# PME-1 primary – blocks human protein phosphatase methylesterase 1; 320,000 tested, 0.53% active; Q9Y570; inhibition, % at 5.9 µM; AID 2130; recombinant PME-1, FP-Rh probe fluorescence polarization;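 active = inhibition above the campaign mean of all compounds plus 3 SD, cut at about 26% in these data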;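 also: competitive labeling of PME-1 active site by serine hydrolase directed probe; 0% = PME-1 with DMSO and 100% = wells lacking PME-1 enzyme; inhibitors block probe labeling so polarization falls and inhibition rises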
# PAFAH1B2 FP inh – inhibitors of human PAFAH1B2. recombinant PAFAH1B2, FP-rhodamine activity probe, fluorescence polarization. P68402. inhibition, % at 3.39 µM. 340,000 tested, 1.2% active;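 active = inhibition above the mean of all tested compounds plus 3 SD, cut at about 24% in these data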;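 also: 0% = enzyme with DMSO and 100% = wells lacking PAFAH1B2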
# Target sequence (P68402 whole entry, looked up): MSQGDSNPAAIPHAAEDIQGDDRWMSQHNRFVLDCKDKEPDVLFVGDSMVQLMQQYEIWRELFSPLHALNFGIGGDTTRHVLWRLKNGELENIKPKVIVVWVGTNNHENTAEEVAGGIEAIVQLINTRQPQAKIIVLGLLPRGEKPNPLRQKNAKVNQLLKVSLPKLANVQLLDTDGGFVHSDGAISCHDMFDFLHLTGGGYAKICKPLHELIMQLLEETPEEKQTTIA
# PAFAH1B3 FP inh – PAFAH1B3 (human) inhibition. Q15102. 340,000 tested, 0.28% active. recombinant PAFAH1B3, FP-rhodamine probe, fluorescence polarization. inhibition, % at 3.39 µM. AID 492972;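 active = inhibition above the screen-wide average of all tested compounds plus 3 SD, cut at about 25% in these data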;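 also: 0% = enzyme with DMSO only and 100% = wells lacking PAFAH1B3 protein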
# Target sequence (Q15102 whole entry, looked up): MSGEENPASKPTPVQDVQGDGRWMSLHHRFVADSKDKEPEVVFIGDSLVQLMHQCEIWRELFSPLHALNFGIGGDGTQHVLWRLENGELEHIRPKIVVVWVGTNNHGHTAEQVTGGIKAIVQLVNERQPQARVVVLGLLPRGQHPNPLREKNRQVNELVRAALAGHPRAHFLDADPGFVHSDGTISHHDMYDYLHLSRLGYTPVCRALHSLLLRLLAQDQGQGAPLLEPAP
# pPAFAH inh – inhibitors of human plasma PAF acetylhydrolase (pPAFAH) | Q13093 | recombinant pPAFAH, FP-rhodamine probe fluorescence polarization | inhibition, % at 3.39 µM | 330,000 tested, 1.5% active | AID 463082;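 active = inhibition above the mean inhibition across the screen plus 3 SD, cut at about 25% in these data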;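 also: inhibitors block binding of the rhodamine activity-based probe so polarization drops; 0% = enzyme with DMSO and 100% = wells lacking pPAFAH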
# PAFAH2 FP inh – inhibitors of human PAFAH2. Q99487. recombinant PAFAH2, FP-rhodamine activity probe, fluorescence polarization. inhibition, % at 3.39 µM. 340,000 tested, 0.99% active. AID 492956;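 active = inhibition above the mean over all tested compounds plus 3 SD, cut at about 30% in these data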;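 also: inhibitors block probe labeling of enzyme so polarization drops; 0% = enzyme with DMSO and 100% = wells lacking PAFAH2 protein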
# An asterisk follows results filed as active; . = no result shown. Rows were chosen to be rich in hits. Some 2.8% of all compounds tested hit in one or more screens of this group.
SMILES,Fam108B counter,PME-1 primary,PAFAH1B2 FP inh,PAFAH1B3 FP inh,pPAFAH inh,PAFAH2 FP inh
COC(=O)C1=C(C)N(CCCC(=O)O)C(=O)NC1c1cc2c(cc1[N+](=O)[O-])OCO2 (stereo not drawn),7,-4,6,8,30*,12
COc1ccc(S(=O)(=O)Nc2ccc3c(c2)C(=O)N([C@H](C)CO)C[C@H](C)[C@@H](CN(C)S(=O)(=O)c2cccs2)O3)cc1,.,.,26*,7,5,8
Cc1ccccc1-c1nc2cc(Cl)ccc2c(=O)o1,4,-4,0,-5,-4,16
CCOC(=O)Cc1cc(=O)n2[nH]cc(-c3cccc(Br)c3)c2n1,1,2,13,8,31*,31*
Cc1cc(NCCCn2ccnc2)n2nc(C)c(-c3ccc(Cl)cc3)c2n1,11,7,0,5,25*,4
CCn1c2ccccc2c2cc(NC(=O)c3ccc(C)c([N+](=O)[O-])c3)ccc21,-3,37*,7,18,8,6
CCOC(=O)N1CCN(S(=O)(=O)c2ccc(C(=O)NNc3nc4c(C)cccc4s3)cc2)CC1,6,6,8,17,19,-13
O=C(O)c1cccc(-n2cccc2/C=C\[N+](=O)[O-])c1,5,-7,1,-2,15,-3
Cc1ccc(S(=O)(=O)NC(CC(C)C)C(=O)Nc2nccs2)cc1 (stereo not drawn),0,2,15,9,4,3
O=C(Cc1cccs1)N/N=C/C=C/c1ccco1,-1,-2,6,1,25*,6
CCN(CC)S(=O)(=O)c1ccc(O)c(C(=O)OCC(=O)NC2CCCC2)c1,-5,3,6,7,7,19
O=C1c2cccc3c([N+](=O)[O-])ccc(c23)C(=O)N1c1ccc(Cl)cn1,7,28*,12,34*,7,8
O=C(COC(=O)c1ccc(F)cc1Cl)NC1CCCCCCC1,.,.,5,8,33*,86*
Nc1nn(S(=O)(=O)c2ccccc2)cc1-c1ccc([N+](=O)[O-])cc1,4,7,32*,0,5,-1
CC(NC(=O)COC(=O)c1ccc(OCC2CCCO2)cc1)c1ccccc1Cl (stereo not drawn),.,2,1,-1,25*,88*
COc1ccc2oc(C(=O)OCC(=O)N3CCN(S(=O)(=O)c4ccc(C)cc4)CC3)c(C)c2c1,-3,31*,1,-10,2,-6
CCOC(=O)c1c(S(=O)(=O)NCc2ccco2)c(C)n(C)c1C,-4,1,-2,-2,3,2
COC(=O)c1ccc(NC(=O)CCN2C(=O)C3C4CCC(C4)C3C2=O)cc1 (stereo not drawn),-2,2,0,4,2,3
COCc1ccc(-c2c(-c3ccc(OC)cc3)oc(=O)c3cc(OC)c(OC)cc23)cc1,.,.,-4,-12,4,-4
Cn1cccc1CC(=O)NNC(=S)NC(=O)c1ccccc1Br,2,0,4,3,26*,0
CCOC(=O)c1nn2c(C(F)(F)F)cc(-c3ccc(OC)cc3)nc2c1Br,-1,-2,3,-3,3,2
N#C/C(=C(/O)COC(=O)Cc1c[nH]c2ccccc12)c1nc2ccccc2[nH]1,11,8,4,4,25*,9
O=C1NC(c2cccc3ccccc23)Nc2ccccc21 (stereo not drawn),.,.,1,8,.,6
CCn1c2ccccc2c2cc(NC(=O)c3ccc(=O)oc3)ccc21,-1,22,.,.,33*,.
COc1ccccc1NC(=O)COC(=O)c1ccc2c(c1)OCCO2,.,1,2,-2,3,6
SMILES,Fam108B counter,PME-1 primary,PAFAH1B2 FP inh,PAFAH1B3 FP inh,pPAFAH inh,PAFAH2 FP inh
O=C(Nc1sc2c(c1C(=O)O)CCCC2)c1cccc(Cl)c1,.,.,20,5,.,21
O=C(CC1CCC1)Nc1cccc2c([N+](=O)[O-])cccc12,-2,5,.,.,10,.
CC1(C)Cc2c(sc(NC(=O)C3CC(Cl)=CCC3C(=O)O)c2C#N)CO1 (stereo not drawn),-3,4,11,12,2,0
Cc1nc(Nc2ccc(C(=O)O)cc2)nc(Nc2ccc(C(=O)O)cc2)c1[N+](=O)[O-],3,-5,12,8,9,8
O=C(COC(=O)c1cncc(Br)c1)Nc1ccc2c(c1)OCO2,1,3,6,6,7,23
CCN(C(=O)CSc1nc2cc(C(F)(F)F)ccc2n1Cc1ccccc1)C1CCS(=O)(=O)C1 (stereo not drawn),3,2,-2,8,29*,6
NC(=O)c1cc([N+](=O)[O-])ccc1NCc1cnccn1,-2,2,-1,-4,-2,2
Cc1ccc(O)c(NC(=S)NC(=O)Cc2ccc(Cl)cc2)c1,-3,1,-8,6,2,3
COc1ccc(Cl)cc1NC(=O)CN1CCC(NC(=O)C2CC2)CC1,-3,-6,2,-2,-2,-1
CCCN1C2CCCC1CC(NC(=O)c1ccc(OC)cc1)C2 (stereo not drawn),2,-2,-1,6,-4,1
Cc1ccc(N(CC(N)=O)C2SC(=O)N(Cc3ccccc3)C2=O)cc1 (stereo not drawn),1,-3,26*,12,1,6
CCCCNC(=O)CCSc1ccc(C)cc1,1,3,13,4,2,-2
C=CCOc1ccc(/C=C2\SC(N3CCCCC3)=NC2=O)cc1,-1,3,5,3,3,5
COC(=O)c1cc(COC(=O)CNC(=O)c2ccc(Br)cc2)oc1C,.,.,3,15,2,2
Oc1ccc(/C=N/Nc2ccc(C(F)(F)F)cn2)c(O)c1,8,37*,5,19,19,4
CC(C)(C)c1ccc(C(CC(=O)O)NC(=O)C23CC4CC(CC(C4)C2)C3)cc1 (stereo not drawn),-7,-3,26*,-7,31*,10
O=C1OC[C@@H]2CCCN2C(=O)[C@@H](CC(=O)N(CCO)Cc2ccccc2)C/C=C\C[C@H]1Cc1ccc(F)cc1,.,.,34*,5,9,12
CCCCN(Cc1nc2ccccc2c(=O)[nH]1)C(=O)c1nn(C)c(=O)c2ccccc12,.,.,42*,76*,.,81*
O=C(NCc1cc(C(F)(F)F)cc(C(F)(F)F)c1)C1CC(c2c(Cl)cccc2Cl)=NO1 (stereo not drawn),-2,-9,3,-6,3,-5
O=C(COC(=O)c1ccc(Br)o1)NCc1cccs1,-5,3,4,6,12,17
Nc1ncccc1C(=O)OCC(=O)N1CCN(S(=O)(=O)c2ccc(Cl)cc2)CC1,.,4,24*,6,-4,5
CC1CCN(S(=O)(=O)c2cnc(Cl)c(Br)c2)CC1,3,0,26*,-3,1,-2
